“And” between values parts separate entries of the source, which are not always exact repeats. Identical values can stand only once. Inconclusive results are not listed. Where a structure was tested more than once in an assay, its records may differ in their call. The source made the active and inactive calls. The call rests on the fitted dose curve; in most records, active means well fitted curve in the direction sought with a large enough effect in the repeat runs; inconclusive means weak or mixed curves; inactive means no such curve, though single readings can be large; an effect the other way counts as inactive or inconclusive.

Experimental findings from PubChem BioAssay (Tox21) are described below.

The nature of assay [1]: Caspase-3/7 induction in HepG2 cells by small molecules, qHTS assay (AID 1346978). Further: nearly all actives have a fitted effect of over 15% in size. A digest of the protocol: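 Wild-type HepG2 cells, 2,000/well, settled 5 hr at 37 C and 5% CO2, then compound-treated for 17 hr; caspase-3/7 activity read by luminescent Caspase-Glo 3/7 after 30 min at room temperature.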
Assay [2] in a line: Caspase-3/7 induction in CHO-K1 cells by small molecules, qHTS cell viability counter screen (AID 1346979). Further: nearly all actives have a fitted effect of over 35% in size. Further: potency means the concentration at half of the fitted maximal effect. A digest of the protocol: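 In the same wells as the caspase read, viability of compound-treated wild-type CHO-K1 cells was assessed using CellTiter-Fluor, added after 16hr at 37C and measured by fluorescence following 1hr further incubation.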
Background: Quantitative high-throughput screening tests each substance at several concentrations.

The nature of assay [3]: Caspase-3/7 induction in HepG2 cells by small molecules, qHTS cell viability counter screen (AID 1346981). Further: series mostly up to about 92 µM; nearly all actives have a fitted effect of over 30% in size. A digest of the protocol:
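HepG2, WT, 2,000 cells/well; 5 hr pre-incubation 37 C/5% CO2; compound pin-transferred from DMSO; 16 hr exposure; CellTiter-Fluor, 1 hr; fluorescence read.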

Assay [4] has as its target Nuclear receptor subfamily 1 group I member 2 (Homo sapiens) (UniProt O75469). The experiment in a line: Human pregnane X receptor (PXR) small molecule agonists, qHTS assay (AID 1346982). Further: nearly all actives have a fitted effect of over 35% in size. Further: potency means the concentration at half of the fitted maximal effect. A digest of the protocol: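 Luciferase signal from ONE-Glo (30 min, room temperature) measured activation of hPXR-driven CYP3A4 reporter expression in PXR-Luc HepG2 cells treated with compounds for 24 hr at 37 C.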

Assay [5] addresses Cytochrome P450 2D6 (Homo sapiens) (UniProt P10635). The experiment in a line: Cytochrome P450 Family 2 Subfamily D Member 6 (CYP2D6) small molecule antagonists: luciferase reporter qHTS assay (AID 1671196). Further: nearly all actives have a fitted effect of over 50% in size. Further: potency means the concentration at half of the fitted maximal effect. A digest of the protocol: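 Read-out is luminescence from luciferin formed by CYP2D6 turnover of a proluciferin substrate, recorded as relative luminescence units. Reactions ran 1 h at room temperature after NADPH regeneration solution was added.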
(In general: In a reporter assay the amount or activity of a reporter protein is the signal.)

Assay [6] concerns the target Cytochrome P450 2C19 (Homo sapiens) (UniProt P33261). The experiment in a line: Cytochrome P450 Family 2 Subfamily C Member 19 (CYP2C19) small molecule antagonists: luciferase reporter qHTS assay (AID 1671197). Further: nearly all actives have a fitted effect of over 65% in size. Further: potency means the concentration at half of the fitted maximal effect. A digest of the protocol:
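Relative luminescence units recorded 20 min after the detection reagent stopped a 1 h, 37C CYP2C19 reaction on proluciferin substrate, which was started by NADPH regeneration following 10 min room-temperature compound preincubation; ketoconazole positive control.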

The target in assay [7] is Cytochrome P450 2C9 (Homo sapiens) (UniProt P11712). The experiment in a line: Cytochrome P450 Family 2 Subfamily C Member 9 (CYP2C9) small molecule antagonists: luciferase reporter qHTS assay (AID 1671198). Further: series mostly up to about 120 µM; nearly all actives have a fitted effect of over 50% in size. A digest of the protocol:
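P450-Glo proluciferin substrate with CYP2C9 enzyme; 10 min RT preincubation, then NADPH regeneration 1 h at 37C; luciferin detection reagent 20 min RT, luminescence in relative luminescence units.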

Assay [8] concerns the target Cytochrome P450 1A2 (Homo sapiens) (UniProt P05177). In words: Cytochrome P450 Family 1 Subfamily A Member 2 (CYP1A2) small molecule antagonists: luciferase reporter qHTS assay (AID 1671199). Further: nearly all actives have a fitted effect of over 50% in size. Further: potency means the concentration at half of the fitted maximal effect. A digest of the protocol:
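P450-Glo CYP1A2, 1536-well qHTS: enzyme/proluciferin substrate + cpd (DMSO), 10 min RT; NADPH regen, 1 h RT; detection reagent, 20 min; luminescence, RLU.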

For assay [9], the target named is Voltage-gated inwardly rectifying potassium channel KCNH2 (Homo sapiens) (UniProt Q12809). The experiment in a line: Human Ether-a-go-go-Related Gene (hERG) channel small molecule antagonists: fluorescence cell-based qHTS assay (AID 1671200). Further: nearly all actives have a fitted effect of over 50% in size. Further: potency means the concentration at half of the fitted maximal effect. A digest of the protocol:
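Quantitative HTS in hERG-U2OS cells: thallium entry through the channel reports activity, read as continuous 480/540 nm fluorescence over 2 min after stimulus addition.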
On the technique in general: Block of hERG is tested as a sign of cardiac risk.

The target in assay [10] is Cytochrome P450 3A4 (Homo sapiens) (UniProt P08684). The experiment in a line: Cytochrome P450 Family 3 Subfamily A Member 4 (CYP3A4) small molecule antagonists: luciferase reporter qHTS assay (AID 1671201). Further: nearly all actives have a fitted effect of over 50% in size. Further: potency means the concentration at half of the fitted maximal effect. A digest of the protocol: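 Inhibition of CYP3A4 is measured as loss of light: the enzyme converts a proluciferin substrate to luciferin, detected luminescently. Reaction ran 1 h at room temperature with NADPH regeneration after a 10 min compound preincubation.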
Chain of Cytochrome P450 3A4 (Homo sapiens) (P08684 whole entry, looked up): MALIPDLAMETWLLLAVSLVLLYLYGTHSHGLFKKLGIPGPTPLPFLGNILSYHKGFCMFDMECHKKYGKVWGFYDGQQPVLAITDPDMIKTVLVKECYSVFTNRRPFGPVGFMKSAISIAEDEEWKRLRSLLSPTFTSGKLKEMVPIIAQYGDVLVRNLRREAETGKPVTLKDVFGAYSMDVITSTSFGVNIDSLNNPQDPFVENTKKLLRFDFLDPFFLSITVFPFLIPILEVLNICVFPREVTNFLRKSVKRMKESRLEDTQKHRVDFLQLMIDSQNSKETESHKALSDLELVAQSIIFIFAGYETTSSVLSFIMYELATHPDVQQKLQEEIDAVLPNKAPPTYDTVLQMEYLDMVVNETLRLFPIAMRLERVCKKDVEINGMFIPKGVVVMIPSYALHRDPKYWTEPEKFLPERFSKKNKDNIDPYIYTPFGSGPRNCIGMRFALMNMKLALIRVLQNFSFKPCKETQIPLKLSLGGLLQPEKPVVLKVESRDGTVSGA

Assay [11] is described as follows: Caspase-3/7 induction in CHO-K1 cells by small molecules, qHTS assay (AID 1346980). Further: nearly all actives have a fitted effect of over 15% in size. A digest of the protocol:
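Wild-type CHO-K1 cells exposed to compounds for 17hr at 37 C, 5% CO2. Caspase-3/7 activity then measured by Caspase-Glo 3/7 luminescence after 30min at room temperature.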

Assay [12] concerns the target Nuclear receptor subfamily 1 group I member 2 (Rattus norvegicus) (UniProt Q9R1A7). The experiment in a line: Rat pregnane X receptor (rPXR) activation by small molecules, qHTS assay (AID 1346983). Further: nearly all actives have a fitted effect of over 20% in size. Particulars: rPXR luciferase reporter cells, One-Glo luminescence, 24 h; stronger effect = higher value. A digest of the protocol:
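Cell-based rPXR activation assay: rPXR cells, 2,000 per well, rested 5hr at 37 C, then exposed to compounds in DMSO for 24 hr at 37 C. Luciferase activity read by One-Glo luminescence after 30 min at room temperature.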

The target in assay [13] is Nuclear receptor subfamily 1 group I member 2 (Homo sapiens) (UniProt O75469). In words: CYP3A4 induction through human pregnane X receptor (PXR) by small molecules, qHTS assay (AID 1346984). Further: nearly all actives have a fitted effect of over 40% in size. A digest of the protocol:
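Luminescence readout: luciferase signal after One-Glo (30 min, room temperature), following 3 h at 37C with 3uM final Luciferin-IPA P450 substrate. Cells were DPX-2 (HepG2, PXR/CYP3A4-luc co-transfected) dosed for 24 h.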

For assay [14] the target is unchanged. The experiment in a line: Human pregnane X receptor (PXR) activation by small molecules, qHTS assay (AID 1346985). Further: nearly all actives have a fitted effect of over 40% in size. A digest of the protocol:
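DPX-2 cells (HepG2 co-transfected with a PXR response element and a CYP3A4-promoter luciferase construct) were seeded at 2,000 per well, rested 5 hr at 37C, then exposed to DMSO-dissolved compounds for 24 hr. Activation was read as luciferase luminescence.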
On the % scale 0 is the no-effect control and ±100 the full control effect.

Chain of Cytochrome P450 1A2 (Homo sapiens) (P05177 whole entry, looked up): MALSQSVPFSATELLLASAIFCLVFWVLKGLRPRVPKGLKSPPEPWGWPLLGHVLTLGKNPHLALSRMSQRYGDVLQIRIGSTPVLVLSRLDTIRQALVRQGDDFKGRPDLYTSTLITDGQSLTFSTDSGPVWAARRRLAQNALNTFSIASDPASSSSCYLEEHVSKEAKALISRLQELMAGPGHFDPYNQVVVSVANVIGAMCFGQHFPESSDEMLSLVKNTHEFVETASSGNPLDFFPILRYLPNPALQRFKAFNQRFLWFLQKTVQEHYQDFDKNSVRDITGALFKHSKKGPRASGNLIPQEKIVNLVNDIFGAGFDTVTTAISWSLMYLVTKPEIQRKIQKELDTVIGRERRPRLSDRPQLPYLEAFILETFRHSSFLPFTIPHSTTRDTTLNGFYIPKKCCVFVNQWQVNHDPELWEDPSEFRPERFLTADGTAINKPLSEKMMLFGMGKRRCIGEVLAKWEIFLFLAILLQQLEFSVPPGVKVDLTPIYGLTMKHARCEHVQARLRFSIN
Chain of Cytochrome P450 2C19 (Homo sapiens) (P33261 whole entry, looked up): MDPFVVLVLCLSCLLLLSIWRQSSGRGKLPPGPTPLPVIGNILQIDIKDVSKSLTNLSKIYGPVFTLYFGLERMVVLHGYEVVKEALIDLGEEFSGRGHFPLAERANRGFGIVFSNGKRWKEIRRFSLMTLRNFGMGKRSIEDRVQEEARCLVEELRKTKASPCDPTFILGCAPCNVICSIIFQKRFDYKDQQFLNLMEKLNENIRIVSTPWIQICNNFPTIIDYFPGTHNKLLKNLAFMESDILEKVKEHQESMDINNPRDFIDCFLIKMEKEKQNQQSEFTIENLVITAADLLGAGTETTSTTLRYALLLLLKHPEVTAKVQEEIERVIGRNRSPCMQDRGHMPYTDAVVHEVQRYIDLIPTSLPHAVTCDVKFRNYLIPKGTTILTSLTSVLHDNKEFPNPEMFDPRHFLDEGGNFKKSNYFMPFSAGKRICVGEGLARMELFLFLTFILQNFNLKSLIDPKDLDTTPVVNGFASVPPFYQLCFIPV
Chain of Nuclear receptor subfamily 1 group I member 2 (Homo sapiens) (O75469 whole entry, looked up): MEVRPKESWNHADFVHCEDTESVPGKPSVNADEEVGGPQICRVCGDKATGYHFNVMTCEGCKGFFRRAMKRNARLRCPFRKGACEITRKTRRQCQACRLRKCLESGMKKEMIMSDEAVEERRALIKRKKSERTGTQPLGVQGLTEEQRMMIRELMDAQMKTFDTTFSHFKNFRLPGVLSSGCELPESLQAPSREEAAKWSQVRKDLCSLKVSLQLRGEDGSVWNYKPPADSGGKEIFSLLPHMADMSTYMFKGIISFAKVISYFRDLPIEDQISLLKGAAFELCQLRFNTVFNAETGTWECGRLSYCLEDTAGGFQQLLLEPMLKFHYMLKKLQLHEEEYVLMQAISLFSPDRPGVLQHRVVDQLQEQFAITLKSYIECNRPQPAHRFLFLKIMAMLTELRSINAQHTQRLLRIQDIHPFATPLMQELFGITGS
Chain of Cytochrome P450 2D6 (Homo sapiens) (P10635 whole entry, looked up): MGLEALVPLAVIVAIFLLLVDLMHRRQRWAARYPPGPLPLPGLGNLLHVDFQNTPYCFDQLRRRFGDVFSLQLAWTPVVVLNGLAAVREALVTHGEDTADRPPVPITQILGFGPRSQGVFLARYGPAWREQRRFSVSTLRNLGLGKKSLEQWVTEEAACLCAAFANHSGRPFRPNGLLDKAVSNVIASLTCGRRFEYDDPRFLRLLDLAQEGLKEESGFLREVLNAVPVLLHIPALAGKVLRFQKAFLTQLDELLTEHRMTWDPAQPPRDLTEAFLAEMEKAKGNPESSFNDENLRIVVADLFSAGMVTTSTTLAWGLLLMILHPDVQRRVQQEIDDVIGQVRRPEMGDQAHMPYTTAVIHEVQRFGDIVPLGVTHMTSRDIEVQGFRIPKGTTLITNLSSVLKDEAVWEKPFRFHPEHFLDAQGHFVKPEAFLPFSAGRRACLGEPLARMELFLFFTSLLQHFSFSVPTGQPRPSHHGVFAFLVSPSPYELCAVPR
Chain of Voltage-gated inwardly rectifying potassium channel KCNH2 (Homo sapiens) (Q12809 whole entry, looked up): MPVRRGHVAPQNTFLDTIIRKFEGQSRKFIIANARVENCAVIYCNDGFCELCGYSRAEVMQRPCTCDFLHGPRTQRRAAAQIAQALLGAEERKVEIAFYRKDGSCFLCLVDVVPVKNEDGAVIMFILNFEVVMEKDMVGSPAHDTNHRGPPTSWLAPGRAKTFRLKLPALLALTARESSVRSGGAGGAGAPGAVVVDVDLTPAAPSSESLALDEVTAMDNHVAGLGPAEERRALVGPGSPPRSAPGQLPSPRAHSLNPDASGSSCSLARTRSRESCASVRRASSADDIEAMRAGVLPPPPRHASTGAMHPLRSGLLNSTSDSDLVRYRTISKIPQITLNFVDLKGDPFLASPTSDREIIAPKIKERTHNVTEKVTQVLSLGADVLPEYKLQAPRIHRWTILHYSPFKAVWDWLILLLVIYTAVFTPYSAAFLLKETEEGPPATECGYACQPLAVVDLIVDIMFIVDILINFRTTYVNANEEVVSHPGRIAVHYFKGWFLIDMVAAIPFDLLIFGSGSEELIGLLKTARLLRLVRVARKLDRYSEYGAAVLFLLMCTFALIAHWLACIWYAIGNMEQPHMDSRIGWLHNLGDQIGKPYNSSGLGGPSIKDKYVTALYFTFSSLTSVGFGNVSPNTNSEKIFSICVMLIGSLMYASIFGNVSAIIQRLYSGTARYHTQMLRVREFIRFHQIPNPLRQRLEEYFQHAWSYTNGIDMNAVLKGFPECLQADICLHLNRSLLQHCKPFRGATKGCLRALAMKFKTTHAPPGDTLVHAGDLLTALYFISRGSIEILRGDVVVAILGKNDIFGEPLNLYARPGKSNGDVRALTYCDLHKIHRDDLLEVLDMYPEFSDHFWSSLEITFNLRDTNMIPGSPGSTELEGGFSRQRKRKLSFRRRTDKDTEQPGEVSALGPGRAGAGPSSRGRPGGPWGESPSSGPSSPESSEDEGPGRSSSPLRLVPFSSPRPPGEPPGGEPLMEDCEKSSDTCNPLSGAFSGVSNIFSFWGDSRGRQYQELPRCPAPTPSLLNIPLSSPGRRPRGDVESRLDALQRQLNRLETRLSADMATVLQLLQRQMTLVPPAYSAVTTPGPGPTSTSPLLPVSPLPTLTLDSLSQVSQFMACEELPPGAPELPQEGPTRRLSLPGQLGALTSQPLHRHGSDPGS
Chain of Cytochrome P450 2C9 (Homo sapiens) (P11712 whole entry, looked up): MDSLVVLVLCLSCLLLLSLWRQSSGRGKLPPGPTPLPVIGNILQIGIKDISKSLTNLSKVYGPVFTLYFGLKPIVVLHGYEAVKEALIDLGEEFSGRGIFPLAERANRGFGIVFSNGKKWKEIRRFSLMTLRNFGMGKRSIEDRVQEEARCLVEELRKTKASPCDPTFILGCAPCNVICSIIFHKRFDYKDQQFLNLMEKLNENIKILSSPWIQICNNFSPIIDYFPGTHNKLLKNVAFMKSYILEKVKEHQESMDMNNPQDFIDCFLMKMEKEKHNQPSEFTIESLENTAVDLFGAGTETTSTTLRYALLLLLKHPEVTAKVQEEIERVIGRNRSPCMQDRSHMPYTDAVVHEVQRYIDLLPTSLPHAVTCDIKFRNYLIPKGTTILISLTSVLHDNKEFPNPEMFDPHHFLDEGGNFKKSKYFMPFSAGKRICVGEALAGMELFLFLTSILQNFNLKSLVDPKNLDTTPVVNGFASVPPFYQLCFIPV
Chain of Nuclear receptor subfamily 1 group I member 2 (Rattus norvegicus) (Q9R1A7 whole entry, looked up): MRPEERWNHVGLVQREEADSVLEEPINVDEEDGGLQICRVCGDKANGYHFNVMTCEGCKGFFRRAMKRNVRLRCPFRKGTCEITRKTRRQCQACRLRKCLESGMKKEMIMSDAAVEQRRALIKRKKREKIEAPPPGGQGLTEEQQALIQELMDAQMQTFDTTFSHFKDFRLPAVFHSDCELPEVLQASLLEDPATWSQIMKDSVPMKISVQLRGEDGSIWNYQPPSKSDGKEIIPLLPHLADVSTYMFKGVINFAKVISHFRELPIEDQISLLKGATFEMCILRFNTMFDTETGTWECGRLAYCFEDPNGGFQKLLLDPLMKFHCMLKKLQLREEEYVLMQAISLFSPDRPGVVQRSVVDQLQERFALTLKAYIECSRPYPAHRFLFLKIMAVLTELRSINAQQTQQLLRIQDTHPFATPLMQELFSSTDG

Regarding `CCCCCC(C)=O`, the Potency result in assay [1], in assay [2], in assay [3], in assay [4], in assay [5] and in assay [7] was “inactive” throughout. The Potency result in [8], in assay [9] and in assay [10] was “inactive” throughout. Further, the Potency in assay [6] is 81.3 µM (active) and inactive.
On to `COc1ccc([C@@H]2CC(=O)c3c(O)cc(O[C@@H]4O[C@H](CO[C@@H]5O[C@@H](C)[C@H](O)[C@@H](O)[C@H]5O)[C@@H](O)[C@H](O)[C@H]4O)cc3O2)cc1OC`, for which the Potency result in assay [1], in assay [2], in assay [11], in assay [3], in [4] and in assay [5] was “inactive” in each case. For the same compound, the Potency entry in [6], in assay [8] and in assay [9] was “inactive” in each case. Besides, in assay [10], the Potency entry is “inactive and 21.7 µM (active)”.
For `CC(=O)C(C)C`, the Potency result in assay [1], in [3], in assay [4], in [5], in assay [6] and in assay [7] was “inactive” throughout. The Potency entry in assay [8], in assay [9] and in assay [10] was “inactive” in each case. Also, the Potency in [2] is 63.4 µM (active) and inactive.
Take `Cc1ccncc1`: the Potency result in [1], in assay [2], in assay [11], in [3], in [4] and in assay [5] was “inactive” throughout. For the same compound, the Potency entry in assay [6], in [7], in assay [8], in assay [9] and in assay [10] was “inactive” each time.
Turning to `CC[N+](CC)(CC(=O)Nc1c(C)cccc1C)Cc1ccccc1`, the Potency entry in assay [1], in assay [2], in assay [11], in [3] and in [8] was “inactive” throughout. Besides, the Potency in [5] is 11.2 nM (active) and inactive; in assay [6], 39.9 µM (active) and inactive; in [9], 24.5 µM (active) and inactive.
For the compound `CC(C)(CO)CO`, the Potency entry in assay [1], in assay [2], in [3], in assay [4], in assay [5] and in [6] was “inactive” each time. Further, the Potency result in assay [7], in assay [9] and in [10] was “inactive” throughout.
As for `OC1CCCCC1`, the Potency result in [1], in assay [2], in assay [11], in assay [3], in assay [4] and in assay [5] was “inactive” throughout. Further, the Potency entry in assay [6], in assay [7], in [8], in assay [9] and in assay [10] was “inactive” each time.
Consider `CC1(C)[C@@H](O[C@H]2O[C@H](C(=O)O)[C@@H](O)[C@H](O)[C@H]2O[C@@H]2O[C@H](C(=O)O)[C@@H](O)[C@H](O)[C@H]2O)CC[C@]2(C)[C@H]3C(=O)C=C4[C@@H]5C[C@@](C)(C(=O)O)CC[C@]5(C)CC[C@@]4(C)[C@]3(C)CC[C@@H]12`, for which the Potency entry in [1], in assay [2], in [3], in assay [4], in [13] and in assay [5] was “inactive” in each case. For the same compound, the Potency entry in assay [6], in [7], in assay [8], in [9] and in assay [10] was “inactive” throughout. For the same compound, the max activation in [12] is -0.648% (inactive). Besides, in [14], the compound was classed as inactive.
Take `Nc1nc(N)c2nc(-c3ccccc3)c(N)nc2n1`: the Potency result in assay [1], in [11], in assay [3], in assay [6] and in assay [9] was “inactive” each time. The Potency in [4] was 49.1 µM (active) and 61.1 µM (active) and 26.6 µM (active); in assay [5], 64 µM (active) and inactive; in assay [8], 36 µM (active) and 31.7 µM (active) and 24.5 µM (active).
With `CCc1cccc(O)c1`, the Potency result in assay [1], in [2], in [11], in [3], in [4] and in assay [5] was “inactive” throughout. Further, the Potency result in assay [7], in assay [9] and in assay [10] was “inactive” throughout. Further, the Potency in [6] is 40.8 µM (active).
